Inconclusive results are not listed. Calls of active or inactive are those of the source.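 Rule for the calls, unless noted: active = inhibition above the screen-wide mean plus 3 SD, about 51%; inactive = the rest.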
Tests used:
[1] = rapamycin-like changes in RPL19A-GFP expression – cell-based, S. cerevisiae, multiplex flow cytometry, primary screen (AID 1862; in the data active = percent of DMSO control GFP below about 86%;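 note: lower values mimic rapamycin by blocking the RPL19A rise seen in DMSO cells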); details: S. cerevisiae RPL19A-GFP strain, flow cytometry fluorescence, 3 h; at 10 µM; stronger effect = lower value
[2] = TOR pathway GLN3 branch reporter MEP2-GFP changes – S. cerevisiae, multiplex flow cytometry, primary screen (AID 1867;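 active = GFP response, as percent of the DMSO control, above the screen-wide mean plus 3 SD, about 139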;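 note: median GFP channel fluorescence of barcode-gated MEP2-GFP cells measured by flow cytometry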); details: S. cerevisiae MEP2-GFP strain, 3 h, at 10 µM, stronger effect = higher value, 100% means same as DMSO wells
[3] = TOR pathway RTG branch CIT2 reporter changes – S. cerevisiae, GFP fusion, multiplex flow cytometry, primary screen (AID 1870;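 active = percent response above a set limit, the screen-wide mean plus 3 SD, cut at about 130% in these data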;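 note: barcoded CIT2-GFP strain pooled with four other GFP strains with rapamycin as positive control; median GFP fluorescence per well over plate mean of DMSO wells so 100% = DMSO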); details: S. cerevisiae CIT2-GFP expression, 3 h, at 10 µM, stronger effect = higher value
[4] = TOR pathway LAP4-GFP level changes – S. cerevisiae, multiplex flow cytometry, primary screen (AID 1873;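 active = GFP signal, as percent of the solvent control, above the screen mean plus 3 SD, about 149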); details: S. cerevisiae LAP4-GFP expression, 3 h, at 10 µM, stronger effect = higher value
[5] = yeast AGP1-GFP level changes, GLN3 branch – cell-based, multiplex flow cytometry, S. cerevisiae, primary screen (AID 1887;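 active = GFP signal above the screen-wide mean plus 3 SD, that is over about 124.5% of the solvent control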;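 note: AGP1-GFP fusion strain of S. cerevisiae within a five-strain barcoded multiplex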); details: 3 h, at 10 µM, stronger effect = higher value
[6] = reduced mouse 2C T cell binding to pMHC/ICAM-1 vesicles – MLPCN validation set, flow cytometry, LFA-1/ICAM-1 modulator project, pilot screen (AID 2523;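 active = response below a set limit, under 55% cells CD8-positive and vesicle-bound, and CD8 cells' 90th-percentile brightness under 279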;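 for vesicle binding response: mean PE anti-B7-1 fluorescence of CD8+ cells relative to row control; 100% = QL9-loaded vesicles with DMSO vehicle in the same plate row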); details: 2C mouse CD8+ T cells, at 7 µM, stronger effect = lower value; double positive events: measured here: CD8+/vesicle+ event percentage
[7] = target: Integrin beta-1 (Homo sapiens) + Integrin alpha-4 (Homo sapiens) (UniProt P13612+P05556); test: alpha4beta1 integrin LIBS antibody binding reduction – U937 cells, HUTS-21 mAb, flow cytometry, validation set, VLA-4 allosteric modulator project, pilot screen (AID 2674;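 active = inhibition above 50%, about 3 SD of the validation set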;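 note: antibody binding induced by the VLA-4 ligand LDV present at three times its Kd; 0% = LDV ligand with antibody and no compound and 100% = antibody without LDV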); details: HUTS-21 LIBS mAb binding, at 6.7 µM, stronger effect = higher value, binding induced by LDV ligand
Sequence of Integrin beta-1 (Homo sapiens) + Integrin alpha-4 (Homo sapiens) (P05556 whole entry, looked up): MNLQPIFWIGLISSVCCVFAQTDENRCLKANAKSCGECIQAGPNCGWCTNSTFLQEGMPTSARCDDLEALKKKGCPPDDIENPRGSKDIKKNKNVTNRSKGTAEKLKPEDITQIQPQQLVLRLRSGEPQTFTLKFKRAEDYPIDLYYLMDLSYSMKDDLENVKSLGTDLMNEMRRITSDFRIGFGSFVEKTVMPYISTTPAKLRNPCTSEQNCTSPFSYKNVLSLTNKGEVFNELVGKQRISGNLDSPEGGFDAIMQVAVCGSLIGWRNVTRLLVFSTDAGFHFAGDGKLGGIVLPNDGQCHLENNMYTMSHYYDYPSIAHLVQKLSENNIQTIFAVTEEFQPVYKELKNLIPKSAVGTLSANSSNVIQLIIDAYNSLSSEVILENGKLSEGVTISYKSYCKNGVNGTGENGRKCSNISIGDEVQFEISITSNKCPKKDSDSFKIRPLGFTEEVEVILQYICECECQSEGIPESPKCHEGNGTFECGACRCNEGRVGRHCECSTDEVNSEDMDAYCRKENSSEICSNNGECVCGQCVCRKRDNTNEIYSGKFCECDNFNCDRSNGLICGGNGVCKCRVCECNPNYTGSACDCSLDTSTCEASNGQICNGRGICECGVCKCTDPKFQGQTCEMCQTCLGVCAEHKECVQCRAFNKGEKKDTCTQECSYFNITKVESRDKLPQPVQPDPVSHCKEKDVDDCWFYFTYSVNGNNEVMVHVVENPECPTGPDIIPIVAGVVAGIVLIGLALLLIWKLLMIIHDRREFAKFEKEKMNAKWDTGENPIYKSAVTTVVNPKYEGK
Sequence of Integrin beta-1 (Homo sapiens) + Integrin alpha-4 (Homo sapiens) (P13612 whole entry, looked up): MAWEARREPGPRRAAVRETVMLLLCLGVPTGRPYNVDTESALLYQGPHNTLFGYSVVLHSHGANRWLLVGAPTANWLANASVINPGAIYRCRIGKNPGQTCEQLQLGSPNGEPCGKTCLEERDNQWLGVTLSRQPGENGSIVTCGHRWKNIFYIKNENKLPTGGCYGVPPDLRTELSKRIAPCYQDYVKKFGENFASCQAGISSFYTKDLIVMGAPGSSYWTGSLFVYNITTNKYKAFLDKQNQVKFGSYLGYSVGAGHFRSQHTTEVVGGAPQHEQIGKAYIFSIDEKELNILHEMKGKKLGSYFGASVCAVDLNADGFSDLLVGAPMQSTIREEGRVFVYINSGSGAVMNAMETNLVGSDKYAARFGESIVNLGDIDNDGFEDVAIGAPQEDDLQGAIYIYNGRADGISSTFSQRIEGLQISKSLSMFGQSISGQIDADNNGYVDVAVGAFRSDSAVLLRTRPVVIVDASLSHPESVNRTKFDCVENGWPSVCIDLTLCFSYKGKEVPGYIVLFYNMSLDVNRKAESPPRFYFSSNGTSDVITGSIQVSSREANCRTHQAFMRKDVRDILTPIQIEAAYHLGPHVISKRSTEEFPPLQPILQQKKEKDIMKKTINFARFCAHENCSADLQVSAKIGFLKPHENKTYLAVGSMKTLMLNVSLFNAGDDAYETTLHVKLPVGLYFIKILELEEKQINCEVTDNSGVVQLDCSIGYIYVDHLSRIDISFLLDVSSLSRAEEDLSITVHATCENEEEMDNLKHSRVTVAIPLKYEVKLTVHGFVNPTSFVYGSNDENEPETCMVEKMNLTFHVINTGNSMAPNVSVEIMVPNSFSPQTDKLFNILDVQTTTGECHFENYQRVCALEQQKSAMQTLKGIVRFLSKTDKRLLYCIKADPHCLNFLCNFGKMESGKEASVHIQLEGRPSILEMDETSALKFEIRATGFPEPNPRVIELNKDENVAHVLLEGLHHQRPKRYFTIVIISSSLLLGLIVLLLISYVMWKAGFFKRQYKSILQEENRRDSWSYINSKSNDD

[8] = calorie-restriction mimetic ROS inhibitors, yeast – validation compound set, pilot screen (AID 2706;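 active = superoxide response below 65% of plate, a cut near 3 SD across the whole screen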;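 note: yeast exposed to compound for one week at 30 degrees C before staining; 100% = mean of all compound wells on the same plate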); details: S. cerevisiae aging, superoxide DHE fluorescence; at 10 µM, stronger effect = lower value
[9] = target: Beta-adrenergic receptor kinase 1 (Homo sapiens) (UniProt P25098); test: GRK2 binders displacing RNA aptamer, biochemical, validation, human GRK2, bead flow cytometry (AID 488806;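 active = aptamer binding inhibition above 30%, about 3 SD of noise from non-fluorescent compounds; inactive = inhibition at or below 30%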); details: bead-bound GRK2, FAM-aptamer displacement, at 10 µM, stronger effect = higher value
Sequence of Beta-adrenergic receptor kinase 1 (Homo sapiens) (P25098 whole entry, looked up): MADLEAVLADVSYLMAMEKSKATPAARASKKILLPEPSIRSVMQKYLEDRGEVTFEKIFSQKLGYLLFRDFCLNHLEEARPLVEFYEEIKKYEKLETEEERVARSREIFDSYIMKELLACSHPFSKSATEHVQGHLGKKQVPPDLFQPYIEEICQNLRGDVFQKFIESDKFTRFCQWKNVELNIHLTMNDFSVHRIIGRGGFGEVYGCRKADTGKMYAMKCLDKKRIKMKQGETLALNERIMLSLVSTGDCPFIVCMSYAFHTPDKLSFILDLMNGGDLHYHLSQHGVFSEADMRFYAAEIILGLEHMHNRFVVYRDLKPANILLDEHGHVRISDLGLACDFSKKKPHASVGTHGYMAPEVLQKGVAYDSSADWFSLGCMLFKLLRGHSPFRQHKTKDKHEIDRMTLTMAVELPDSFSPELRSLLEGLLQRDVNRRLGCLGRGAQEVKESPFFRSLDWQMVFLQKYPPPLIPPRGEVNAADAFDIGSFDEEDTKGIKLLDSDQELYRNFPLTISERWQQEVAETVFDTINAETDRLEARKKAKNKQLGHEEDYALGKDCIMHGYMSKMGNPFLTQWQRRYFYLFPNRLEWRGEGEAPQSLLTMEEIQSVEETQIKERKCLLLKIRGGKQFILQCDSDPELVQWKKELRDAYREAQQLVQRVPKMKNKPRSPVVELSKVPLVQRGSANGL

[10] = target: AP-2 complex subunit beta (Homo sapiens) (UniProt P63010); test: beta-arrestin/AP2 interaction blockers – biochemical, validation set, GST-AP2 beads, flow cytometry, pilot screen (AID 504541;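 active = inhibition above 54%, about 3 SD of non-fluorescent compounds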;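 note: AP2 carries R879A mutation and is captured from E. coli lysate; bead-bound FITC arrestin peptide fluorescence measuring arrestin peptide binding to AP2; 0% = DMSO wells and 100% = excess unlabeled arrestin peptide control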); details: FITC arrestin peptide, at 10 µM, stronger effect = higher value, AP2 beta2 appendage fragment, R879A mutant
Sequence of AP-2 complex subunit beta (Homo sapiens) (P63010 whole entry, looked up, the tested form may be a part, one chain of several): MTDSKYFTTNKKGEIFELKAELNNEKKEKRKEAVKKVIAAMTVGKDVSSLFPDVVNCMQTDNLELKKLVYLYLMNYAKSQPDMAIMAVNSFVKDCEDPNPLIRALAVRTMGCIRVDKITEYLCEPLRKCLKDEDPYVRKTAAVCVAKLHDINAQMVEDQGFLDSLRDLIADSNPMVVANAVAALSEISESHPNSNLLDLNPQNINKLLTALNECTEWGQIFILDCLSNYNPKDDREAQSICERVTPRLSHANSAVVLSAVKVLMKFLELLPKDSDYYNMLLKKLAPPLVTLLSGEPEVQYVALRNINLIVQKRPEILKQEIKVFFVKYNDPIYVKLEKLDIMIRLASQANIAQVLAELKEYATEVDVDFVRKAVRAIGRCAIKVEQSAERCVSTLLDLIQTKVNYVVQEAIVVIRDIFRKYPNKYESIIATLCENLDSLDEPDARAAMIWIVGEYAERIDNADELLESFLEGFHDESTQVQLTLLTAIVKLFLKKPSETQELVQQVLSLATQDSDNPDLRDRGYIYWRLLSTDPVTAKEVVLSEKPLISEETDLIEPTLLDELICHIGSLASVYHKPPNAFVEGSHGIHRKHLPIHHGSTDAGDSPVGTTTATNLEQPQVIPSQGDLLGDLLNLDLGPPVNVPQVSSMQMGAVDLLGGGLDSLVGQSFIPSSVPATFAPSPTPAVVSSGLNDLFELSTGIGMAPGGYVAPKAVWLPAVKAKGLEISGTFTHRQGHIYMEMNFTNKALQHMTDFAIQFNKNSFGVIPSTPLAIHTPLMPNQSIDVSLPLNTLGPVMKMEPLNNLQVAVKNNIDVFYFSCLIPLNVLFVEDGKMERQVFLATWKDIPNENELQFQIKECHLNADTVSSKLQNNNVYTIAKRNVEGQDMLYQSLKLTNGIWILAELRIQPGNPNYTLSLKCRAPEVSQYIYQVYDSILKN

[11] = cytosolic pH regulators acting via V-ATPase – S. cerevisiae, pHLuorin, HTS validation (AID 504600; in the data active = response above about 15%;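 note: plate controls were DMSO for no effect and reference compound for full effect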); details: V-ATPase proton transport, at 10 µM, stronger effect = higher value
[12] = tested on: anti-desmoglein-3 scFv antibody binding to human DSG3; test: blockers of pathogenic pemphigus antibody–desmoglein-3 binding – biochemical, validation compound set, bead-based, flow cytometry, pilot screen (AID 588368;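 active = binding below the plate cutoff, the plate median minus 3 SD, with a reading above zero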;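 note: signal is the median channel fluorescence of bead-bound GFP antibody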); details: Protein G beads, DSG3-Fc, scFv-GFP binding, at 10 µM, stronger effect = lower value
[13] = Nile Red efflux blockade in pump-expressing yeast – validation compound set, multiplex, phenotypic, pilot screen (AID 588506;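 active = efflux inhibition above 0.42, the validation set average plus 4 SD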;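 note: Nile Red retained in cells so higher fluorescence means more efflux inhibition; 0 = negative control wells and 1 = enniatin B 25 µM full block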); details: S. cerevisiae pump-expressing triplex, Nile Red efflux flow cytometry; at 10 µM; stronger effect = higher value; the pumps come from Candida albicans
[14] = target: ATP-binding cassette sub-family B member 6 (Homo sapiens) (UniProt Q9NP58); test: blockers of ABCB6-driven porphyrin uptake – K562-ABCB6 cells, flow cytometry, validation set, pilot screen (AID 588550); details: K562-ABCB6 porphyrin accumulation, 1 h, at 10 µM, stronger effect = higher value;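 note: 0% = DMSO wells and 100% = benzethonium chloride 70 µM positive control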
Sequence of ATP-binding cassette sub-family B member 6 (Homo sapiens) (Q9NP58 whole entry, looked up): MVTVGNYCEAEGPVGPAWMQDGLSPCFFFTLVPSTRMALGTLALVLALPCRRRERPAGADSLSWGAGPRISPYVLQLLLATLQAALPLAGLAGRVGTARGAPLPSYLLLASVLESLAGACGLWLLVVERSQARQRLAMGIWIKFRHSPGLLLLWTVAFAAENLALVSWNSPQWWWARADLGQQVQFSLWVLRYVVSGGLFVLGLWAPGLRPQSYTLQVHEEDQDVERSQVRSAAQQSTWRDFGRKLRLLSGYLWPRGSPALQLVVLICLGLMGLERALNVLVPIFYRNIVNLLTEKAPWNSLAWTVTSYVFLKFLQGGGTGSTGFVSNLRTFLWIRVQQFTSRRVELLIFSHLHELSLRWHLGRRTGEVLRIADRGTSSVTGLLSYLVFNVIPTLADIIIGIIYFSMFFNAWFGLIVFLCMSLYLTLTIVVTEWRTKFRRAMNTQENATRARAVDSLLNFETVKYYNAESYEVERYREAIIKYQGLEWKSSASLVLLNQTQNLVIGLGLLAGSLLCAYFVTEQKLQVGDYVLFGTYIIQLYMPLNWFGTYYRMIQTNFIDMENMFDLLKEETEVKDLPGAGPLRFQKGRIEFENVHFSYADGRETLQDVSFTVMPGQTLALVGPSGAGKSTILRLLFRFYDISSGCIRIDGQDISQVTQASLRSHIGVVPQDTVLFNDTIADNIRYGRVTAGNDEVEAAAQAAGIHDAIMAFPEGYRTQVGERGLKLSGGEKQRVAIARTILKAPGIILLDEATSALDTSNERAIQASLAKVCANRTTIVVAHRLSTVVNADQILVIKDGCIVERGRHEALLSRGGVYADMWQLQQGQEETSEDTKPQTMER

[15] = AML differentiation inducers, ER-HoxA9 marrow cells – cell-based, GFP/MAC1 double positive, flow cytometry, validation set, primary screen (AID 588685;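 active = differentiation response of at least 50%, scaled between solvent and reference control, from cells with both markers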;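 note: compound exposure lasts four days before antibody staining and flow analysis; 0% = DMSO wells and 100% = 5 µM fulvestrant positive control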); details: stronger effect = higher value, normalized: vehicle 0, fulvestrant 100

CO/N=C(\C(=O)N[C@@H]1C(=O)N2C(C(=O)O)=C(COC(C)=O)CS[C@H]12)c1csc(N)n1 (stereo in doubt)
61.1%: double positive events [6]
inactive: percent of DMSO control GFP [1] 95.8% | GFP response vs DMSO [2] 99.9% | percent response of DMSO control [3] 94.9% | GFP response vs DMSO [4] 90.3% | GFP response, % of DMSO [5] 93.4% | vesicle binding response [6] 224% | inhibition [7] 5.36% | superoxide response (% of plate) [8] 93.9% | aptamer binding inhibition [9] 3% | inhibition [10] 2.47% | response [11] -3.75% | binding (% of control) [12] 97.5% | efflux inhibition (fraction of control) [13] -0.09 | inhibition [14] 11% | differentiation response [15] 6.26%

Nc1ccc(N)c(C(=O)O)c1
50%: double positive events [6]
inactive: percent of DMSO control GFP [1] 100% | GFP response vs DMSO [2] 99.9% | percent response of DMSO control [3] 110% | GFP response vs DMSO [4] 85.3% | GFP response, % of DMSO [5] 90.3% | vesicle binding response [6] 122% | inhibition [7] -3.04% | superoxide response (% of plate) [8] 79% | response [11] -0.99% | efflux inhibition (fraction of control) [13] -0.24 | inhibition [14] 8% | differentiation response [15] -5.05%
active: aptamer binding inhibition [9] 92% | inhibition [10] 92.2% | binding (% of control) [12] 2.29%

O=C(Nc1cccc(Cl)c1)N1CCN2C(=O)c3ccccc3C12c1ccccc1 (stereo unspecified)
58.4%: double positive events [6]
inactive: percent of DMSO control GFP [1] 100% | GFP response vs DMSO [2] 98.9% | percent response of DMSO control [3] 96.9% | GFP response vs DMSO [4] 92.3% | GFP response, % of DMSO [5] 96.3% | vesicle binding response [6] 153% | inhibition [7] 0.69% | superoxide response (% of plate) [8] 92.6% | aptamer binding inhibition [9] 3% | inhibition [10] 0.48% | response [11] 2.99% | binding (% of control) [12] 102% | efflux inhibition (fraction of control) [13] 0.29 | inhibition [14] 7% | differentiation response [15] -13.1%

c1ccc2c3c(c(CN4CCCCC4)cc2c1)COC3
inactive: percent of DMSO control GFP [1] 109% | GFP response vs DMSO [2] 116% | GFP response vs DMSO [4] 122% | GFP response, % of DMSO [5] 104% | vesicle binding response [6] 176% | inhibition [7] -8.64% | superoxide response (% of plate) [8] 116% | aptamer binding inhibition [9] -6% | inhibition [10] -17.7% | response [11] 4.2% | binding (% of control) [12] 107% | efflux inhibition (fraction of control) [13] -0.12 | inhibition [14] 11% | differentiation response [15] -14.7%
active: percent response of DMSO control [3] 127%
38%: double positive events [6]

CCOc1cccc(N2C(=O)CC(N(CCc3ccc(OC)c(OC)c3)C(=O)CC)C2=O)c1 (stereo unspecified)
59.7%: double positive events [6]
inactive: percent of DMSO control GFP [1] 101% | GFP response vs DMSO [2] 105% | percent response of DMSO control [3] 104% | GFP response vs DMSO [4] 98.4% | GFP response, % of DMSO [5] 100% | vesicle binding response [6] 184% | inhibition [7] 0% | superoxide response (% of plate) [8] 94% | aptamer binding inhibition [9] 2% | inhibition [10] 27.3% | response [11] -1.88% | binding (% of control) [12] 100% | efflux inhibition (fraction of control) [13] -0.2 | inhibition [14] 5% | differentiation response [15] -18%

O=C(COc1ccccc1)N1CCN(c2ccccc2)CC1
53.2%: double positive events [6]
inactive: percent of DMSO control GFP [1] 102% | GFP response vs DMSO [2] 104% | percent response of DMSO control [3] 103% | GFP response vs DMSO [4] 100% | GFP response, % of DMSO [5] 97.8% | vesicle binding response [6] 176% | inhibition [7] -3.97% | superoxide response (% of plate) [8] 94% | aptamer binding inhibition [9] 2% | inhibition [10] 5.07% | response [11] -1.27% | binding (% of control) [12] 97.8% | efflux inhibition (fraction of control) [13] 0.25 | inhibition [14] 6% | differentiation response [15] 9.49%

CCNC(=S)Nc1ccc(OC(F)(F)F)cc1
inactive: percent of DMSO control GFP [1] 105% | GFP response vs DMSO [2] 107% | percent response of DMSO control [3] 102% | GFP response vs DMSO [4] 103% | GFP response, % of DMSO [5] 98.7% | vesicle binding response [6] 166% | inhibition [7] -1.17% | superoxide response (% of plate) [8] 93.5% | aptamer binding inhibition [9] 1% | inhibition [10] 43.4% | response [11] -22.5% | binding (% of control) [12] 101% | efflux inhibition (fraction of control) [13] -0.05 | inhibition [14] -3% | differentiation response [15] 11.1%
60.6%: double positive events [6]

CCCCNc1cc(C(=O)O)cc(S(N)(=O)=O)c1Oc1ccccc1
inactive: percent of DMSO control GFP [1] 102% | GFP response vs DMSO [2] 103% | percent response of DMSO control [3] 97.9% | GFP response vs DMSO [4] 89.3% | GFP response, % of DMSO [5] 102% | vesicle binding response [6] 179% | inhibition [7] 16.6% | superoxide response (% of plate) [8] 96.1% | aptamer binding inhibition [9] 6% | inhibition [10] 1.29% | response [11] 10.1% | binding (% of control) [12] 99.5% | efflux inhibition (fraction of control) [13] 0.06 | inhibition [14] 11% | differentiation response [15] -9.89%
52.3%: double positive events [6]

Cc1ccc(C(CC(=O)NCc2ccco2)c2ccc(OC(C)C)cc2)cc1 (stereo unspecified)
60.4%: double positive events [6]
inactive: percent of DMSO control GFP [1] 99.8% | GFP response vs DMSO [2] 106% | percent response of DMSO control [3] 96.9% | GFP response vs DMSO [4] 103% | GFP response, % of DMSO [5] 96.9% | vesicle binding response [6] 165% | inhibition [7] -138% | superoxide response (% of plate) [8] 103% | aptamer binding inhibition [9] 2% | inhibition [10] 37.9% | response [11] -2.51% | binding (% of control) [12] 97.7% | inhibition [14] 12% | differentiation response [15] -6.66%
active: efflux inhibition (fraction of control) [13] 0.67

CO[C@@H]1O[C@@H]2COC(c3ccccc3)O[C@@H]2[C@@H](OC)[C@@H]1O (stereo partly specified)
56%: double positive events [6]
inactive: percent of DMSO control GFP [1] 103% | GFP response vs DMSO [2] 104% | percent response of DMSO control [3] 106% | GFP response vs DMSO [4] 96.4% | GFP response, % of DMSO [5] 99.6% | vesicle binding response [6] 166% | inhibition [7] 5.36% | superoxide response (% of plate) [8] 117% | aptamer binding inhibition [9] 5% | inhibition [10] 15.1% | response [11] 4.1% | binding (% of control) [12] 102% | efflux inhibition (fraction of control) [13] 0.1 | inhibition [14] 4% | differentiation response [15] -9.89%

OC(CCN1CCCCC1)(c1ccccc1)C1CCCCC1 (stereo unspecified)
40.6%: double positive events [6]
inactive: percent of DMSO control GFP [1] 107% | GFP response vs DMSO [2] 102% | percent response of DMSO control [3] 108% | GFP response vs DMSO [4] 106% | GFP response, % of DMSO [5] 105% | vesicle binding response [6] 185% | inhibition [7] 0% | superoxide response (% of plate) [8] 97.3% | aptamer binding inhibition [9] -3% | inhibition [10] -9.7% | response [11] -2.57% | binding (% of control) [12] 108% | efflux inhibition (fraction of control) [13] -0.05 | inhibition [14] 5% | differentiation response [15] -8.27%

— PubChem BioAssay
